About 79,000 compounds went through this panel and 15% of them were active in at least one assay; those are over-represented in the sample as a whole. The source made the active and inactive calls. Cut-off read from the data, not from the text of the source: active = growth inhibition above about 70%; inactive = the rest.
How the values were obtained:
[1] = NCI Yeast Anticancer Drug Screen. Data for the rad52 strain (AID 147);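 note: 0% = growth of vehicle-treated control cultures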; conditions: S. cerevisiae rad52 mutant growth inhibition, active compounds read high
Method in brief: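 The repair-mutant yeast strain was incubated with compounds, then growth was read and inhibition derived relative to vehicle.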

[2] = NCI Yeast Anticancer Drug Screen. Data for the wt1 strain (AID 149);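 note: 0% = growth of vehicle-treated wt1 cultures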; conditions: S. cerevisiae wt1 strain (SPY 50644) growth inhibition, active compounds read high
Method in brief: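 wt1 yeast, compound-treated; % growth inhibition vs vehicle control.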

[3] = NCI Yeast Anticancer Drug Screen. Data for the rad50EPP+ strain (AID 151);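 note: 0% = growth of vehicle-treated control cultures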; conditions: S. cerevisiae rad50 mutant strain, active compounds read high
Method in brief: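 Vehicle-normalised growth inhibition; rad50EPP+ yeast strain, altered in DNA damage repair, compound-treated.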

[4] = NCI Yeast Anticancer Drug Screen. Data for the mgt1 strain (AID 153); conditions: S. cerevisiae mgt1 mutant growth inhibition, active compounds read high
Method in brief: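 Vehicle-normalized growth inhibition is determined in mgt1 yeast, a strain selected for a defined alteration in DNA repair or cell cycle control.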

[5] = NCI Yeast Anticancer Drug Screen. Data for the rad50 strain (AID 155);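 note: 0% = growth of vehicle-only cultures of the same strain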; conditions: S. cerevisiae rad50 strain growth inhibition, active compounds read high
Method in brief: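 Genetically altered yeast (DNA repair pathway); compound treatment; growth inhibition vs vehicle ctrl.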

[6] = NCI Yeast Anticancer Drug Screen. Data for the mec2-1 strain (AID 157); conditions: S. cerevisiae mec2-1 strain, active compounds read high
Method in brief: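 Mutant yeast (mec2-1) grown with compound; growth inhibition relative to vehicle control reported.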

[7] = NCI Yeast Anticancer Drug Screen. Data for the rad14 strain (AID 159);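 note: 0% = growth of vehicle-treated control cultures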; conditions: S. cerevisiae rad14 strain growth inhibition, active compounds read high
Method in brief: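 Test compounds were applied to a repair-deficient yeast strain. Its growth was then compared with that of cultures given vehicle alone, and inhibition was expressed relative to those controls.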

[8] = NCI Yeast Anticancer Drug Screen. Data for the sgs1 mgt1 strain (AID 161);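 note: 0% = growth of cultures given vehicle only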; conditions: S. cerevisiae sgs1 mgt1 strain, active compounds read high
Method in brief: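 This yeast growth screen uses a strain with defined DNA-repair lesions; compound-treated growth is compared with vehicle-treated growth.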

[9] = NCI Yeast Anticancer Drug Screen. Data for the CLN2oe strain (AID 163);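 note: 0% = growth of vehicle-only control cultures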; conditions: S. cerevisiae CLN2oe strain, active compounds read high
Method in brief: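 Compounds are applied to yeast harbouring a defined cell-cycle control change; reduced growth compared with vehicle-treated controls gives the value.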

[10] = NCI Yeast Anticancer Drug Screen. Data for the cln2 rad14 strain (AID 165);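 note: 0% = growth equal to vehicle treated cultures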; conditions: S. cerevisiae cln2 rad14 strain, active compounds read high
Method in brief: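 Readout is yeast growth inhibition versus vehicle-treated controls, using a strain with cln2 and rad14 alterations exposed to compound.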

[11] = NCI Yeast Anticancer Drug Screen. Data for the bub3 strain (AID 167); conditions: S. cerevisiae bub3 mutant strain, active compounds read high
Method in brief: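 Yeast carrying a defined mutation is treated with each compound, and growth is compared with that of vehicle-exposed cells to give inhibition.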

[12] = NCI Yeast Anticancer Drug Screen. Data for the mlh1 strain (AID 171);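 note: 0% = growth of vehicle-treated control cultures of the same strain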; conditions: S. cerevisiae mlh1 strain growth inhibition, active compounds read high
Method in brief: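 Measured: yeast growth. Reference: vehicle-treated controls. Organism: strain with a defined alteration affecting DNA damage repair or cell cycle control, treated with compound.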

[13] = NCI Yeast Anticancer Drug Screen. Data for the sgs1 strain (AID 173);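 note: 0% = growth of vehicle-only control cultures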; conditions: S. cerevisiae sgs1 mutant, active compounds read high
Method in brief: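 Each compound was added to cultures of the altered yeast strain. Growth was recorded, and inhibition was derived by comparison with vehicle controls.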

[14] = NCI Yeast Anticancer Drug Screen. Data for the mlh1 rad18 strain (AID 175); conditions: S. cerevisiae mlh1 rad18 strain growth inhibition, active compounds read high
Method in brief: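 Genetically defined yeast (DNA repair-deficient) exposed to compounds; growth inhibition determined relative to vehicle.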

[15] = NCI Yeast Anticancer Drug Screen. Data for the rad18 strain (AID 177); conditions: S. cerevisiae rad18 mutant growth inhibition, active compounds read high
Method in brief: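 Vehicle-treated cultures served as the baseline for scoring compound-induced growth inhibition in DNA-repair-mutant yeast.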

[16] = NCI Yeast Anticancer Drug Screen. Data for the wt2 strain (AID 169);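 note: 0% = growth of vehicle-treated yeast cultures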; conditions: S. cerevisiae wt2 strain growth inhibition, active compounds read high
Method in brief: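 Against vehicle-treated controls, the growth of yeast exposed to each compound was compared, and the inhibition was recorded.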

[17] = at 5.0 µM (retest, dose inferred, filed as 0.5)
[18] = at 50.0 µM (retest, dose inferred, filed as 5.0)

Measured: growth inhibition

O=NN(CCCl)C(=O)NCCCl
inactive: [1]; at 1.2 µM 0% | [1]; at 3.7 µM 1% | [1]; at 11.0 µM 6% | [1]; at 33.0 µM 13% | [1]; at 100.0 µM 51% | [2]; at 1.2 µM -1% | [2]; at 3.7 µM -2% | [2]; at 11.0 µM -1% | [2]; at 33.0 µM 0% | [2]; at 100.0 µM -16% | [3]; at 1.2 µM -3% | [3]; at 3.7 µM -1% | [3]; at 11.0 µM 5% | [3]; at 33.0 µM 30% | [4]; at 1.2 µM -3% | [4]; at 3.7 µM -2% | [4]; at 11.0 µM 0% | [4]; at 33.0 µM 2% | [4]; at 100.0 µM 3% | [5]; at 1.2 µM 0% | [5]; at 3.7 µM 0% | [5]; at 11.0 µM 6% | [5]; at 33.0 µM 15% | [5]; at 50.0 µM 35.6% | [5]; at 100.0 µM 53% | [6]; at 1.2 µM -2% | [6]; at 3.7 µM 0% | [6]; at 11.0 µM 1% | [6]; at 33.0 µM 4% | [6]; at 50.0 µM -4.3% | [6]; at 100.0 µM 15% | [7]; at 1.2 µM -2% | [7]; at 3.7 µM 1% | [7]; at 11.0 µM 3% | [7]; at 33.0 µM 3% | [7]; at 100.0 µM 11% | [8]; at 50.0 µM 6.75% | [9]; at 1.2 µM -10% | [9]; at 3.7 µM -5% | [9]; at 11.0 µM -6% | [9]; at 33.0 µM -5% | [9]; at 100.0 µM 0% | [10]; at 50.0 µM 2.3% | [11]; at 1.2 µM 2% | [11]; at 3.7 µM -2% | [11]; at 11.0 µM 0% | [11]; at 33.0 µM -6% | [11]; at 50.0 µM -10.8% | [11]; at 100.0 µM 3% | [12]; at 1.2 µM -1% | [12]; at 3.7 µM -2% | [12]; at 11.0 µM -2% | [12]; at 33.0 µM 1% | [12]; at 100.0 µM 8% | [13]; at 1.2 µM -2% | [13]; at 3.7 µM -1% | [13]; at 11.0 µM 1% | [13]; at 33.0 µM 10% | [13]; at 100.0 µM 33% | [14]; at 50.0 µM 43% | [15]; at 1.2 µM 4% | [15]; at 3.7 µM 13% | [15]; at 11.0 µM 45%
active: [3]; at 100.0 µM 76% | [15]; at 33.0 µM 85% | [15]; at 100.0 µM 94%

C=C1N(C)c2ccc(Cl)cc2C1(C)C
active: [1]; at 100.0 µM 94% | [2]; at 100.0 µM 92% | [4]; at 100.0 µM 97% | [5]; [18] 99% | [5]; at 50.0 µM 88.9% | [5]; at 100.0 µM 94% | [6]; [17] 77% | [6]; [18] 100% | [6]; at 50.0 µM 90.1% | [6]; at 100.0 µM 96% | [7]; at 100.0 µM 95% | [8]; [18] 88% | [9]; at 100.0 µM 96% | [10]; [18] 86% | [11]; [18] 93% | [11]; at 100.0 µM 97% | [16]; at 100.0 µM 94% | [12]; at 100.0 µM 94% | [13]; at 100.0 µM 92% | [14]; [18] 100% | [14]; at 50.0 µM 88.9% | [15]; at 100.0 µM 94%
inactive: [1]; at 1.2 µM -26% | [1]; at 3.7 µM -25% | [1]; at 11.0 µM -38% | [1]; at 33.0 µM -7% | [2]; at 1.2 µM -37% | [2]; at 3.7 µM -28% | [2]; at 11.0 µM -30% | [2]; at 33.0 µM -21% | [3]; at 1.2 µM -5% | [3]; at 3.7 µM -7% | [3]; at 11.0 µM -23% | [3]; at 33.0 µM -18% | [3]; at 100.0 µM -6% | [4]; at 1.2 µM -23% | [4]; at 3.7 µM 0% | [4]; at 11.0 µM 0% | [4]; at 33.0 µM 29% | [5]; at 1.2 µM 4% | [5]; at 3.7 µM -22% | [5]; [17] 68% | [5]; at 11.0 µM -26% | [5]; at 33.0 µM 20% | [6]; at 1.2 µM -3% | [6]; at 3.7 µM 4% | [6]; at 11.0 µM -8% | [6]; at 33.0 µM 19% | [7]; at 1.2 µM -33% | [7]; at 3.7 µM -37% | [7]; at 11.0 µM -23% | [7]; at 33.0 µM 12% | [8]; [17] -6% | [9]; at 1.2 µM -16% | [9]; at 3.7 µM -31% | [9]; at 11.0 µM -22% | [9]; at 33.0 µM 4% | [10]; [17] 64% | [11]; at 1.2 µM 18% | [11]; at 3.7 µM 28% | [11]; [17] -1% | [11]; at 11.0 µM 5% | [11]; at 33.0 µM 28% | [16]; at 1.2 µM -30% | [16]; at 3.7 µM -30% | [16]; at 11.0 µM -28% | [16]; at 33.0 µM -23% | [12]; at 1.2 µM -45% | [12]; at 3.7 µM -43% | [12]; at 11.0 µM -30% | [12]; at 33.0 µM 3% | [13]; at 1.2 µM -24% | [13]; at 3.7 µM -46% | [13]; at 11.0 µM -47% | [13]; at 33.0 µM 1% | [14]; [17] 57% | [15]; at 1.2 µM -2% | [15]; at 3.7 µM -18% | [15]; at 11.0 µM -26% | [15]; at 33.0 µM 15%

COc1cc(NCc2ccc3nc(N)nc(N)c3c2C)cc(OC)c1OC
inactive: [1]; at 1.2 µM 1% | [1]; at 3.7 µM 5% | [1]; at 11.0 µM 17% | [1]; at 33.0 µM 37% | [1]; at 100.0 µM 68% | [2]; at 1.2 µM -1% | [2]; at 3.7 µM -4% | [2]; at 11.0 µM -6% | [2]; at 33.0 µM -7% | [2]; at 100.0 µM 1% | [3]; at 1.2 µM -5% | [3]; at 3.7 µM -4% | [3]; at 11.0 µM -4% | [3]; at 33.0 µM 6% | [3]; at 100.0 µM 27% | [4]; at 1.2 µM -3% | [4]; at 3.7 µM -6% | [4]; at 11.0 µM -7% | [4]; at 33.0 µM -7% | [4]; at 100.0 µM 37% | [5]; at 1.2 µM -3% | [5]; at 3.7 µM -3% | [5]; at 11.0 µM 7% | [5]; at 33.0 µM 28% | [5]; at 50.0 µM -7.65% | [6]; at 1.2 µM -4% | [6]; at 3.7 µM 8% | [6]; at 11.0 µM 39%
active: [5]; at 100.0 µM 78% | [6]; at 33.0 µM 82%

From PubChem BioAssay (NCI)
